Active and inactive are the calls of the source.

Experiment [1] in a line: small molecules captured by biotinylated probe aFSTL3 – biochemical, small-molecule microarray, fluorescence 635/667, stem cell growth factor project, primary screen (AID 1064).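 Further: measures binding of the biotinylated anti-FSTL3 antibody to printed compounds.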 The note with it: higher = more signal.
Experiment [2] can be described thus: binders from COS7 lysate, DM2A8 probe, primary screen, torsin A project, cell lysate, small-molecule microarray, fluorescence 635/667 (AID 1065). The note with it: higher = more signal, COS7 lysate expressing mutant human TOR1A.
The nature of experiment [3]: small molecules captured by biotinylated probe aFGF2 – biochemical, small-molecule microarray, fluorescence 635/667, stem cell growth factor project, primary screen (AID 1067).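 Further: measures binding of biotinylated aFGF2 protein to printed compounds on slides; z-score merges feature fluorescence and signal-to-noise across triplicate slides.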 The following applies: higher = more signal.
Experiment [4] can be described thus: small molecules captured by biotinylated probe aFGF10 – biochemical, small-molecule microarray, fluorescence 635/667, stem cell growth factor project, primary screen (AID 1071).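 Further: score merges 667 nm spot intensity and signal to noise from triplicate slides.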 The following applies: higher = more signal.
Experiment [5] concerns the target Neurogenic locus notch homolog protein 2 (Homo sapiens) (UniProt Q04721). Nature of the experiment: small molecules binding Notch2 protein – biochemical, small-molecule microarray, 635 nm fluorescence, stem cell growth factors, primary screen (AID 1073). The note with it: higher = more signal.
Experiment [6] has as its target Pro-neuregulin-1, membrane-bound isoform (Homo sapiens) (UniProt Q02297). Nature of the experiment: small molecules binding neuregulin-1 protein – biochemical, small-molecule microarray, fluorescence 635/667, psychiatric disease protein project, primary screen (AID 1075).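 Further: score combines 667 nm spot fluorescence with signal to noise.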 The following applies: NRG1 binding, 635 nm fluorescence, higher = more signal.
Experiment [7] relates to Neuregulin-1 EGF-like domain. Nature of the experiment: small molecules binding NRG1 EGF domain – biochemical, small-molecule microarray, 635 nm fluorescence, primary screen (AID 1081).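 Further: binding of the protein to compounds printed on small-molecule microarray slides.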 The note with it: higher = more signal.
Experiment [8] can be described thus: FRG1 expression reporter modulators in myotubes – cell-based, C2C12 myotubes, firefly/Renilla luciferase, luminescence, FRG1 inhibition for FSHD, primary screen (AID 1084). The note with it: FRG1 promoter luciferase, higher = more signal, called active from +8 up or from −8 down.
Experiment [9] is described as follows: small molecules captured by biotinylated probe aFST – biochemical, small-molecule microarray, fluorescence 635/667, stem cell growth factor project, primary screen (AID 1086).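 Further: score merges 667 nm fluorescence with signal-to-noise of each printed compound spot.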 The following applies: higher = more signal.
Experiment [10] in a line: binders of probe aHhip on microarray, primary screen, stem cell growth factor project, biochemical, small-molecule microarray, fluorescence 635/667 (AID 1087).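 Further: score merges spot fluorescence at 667nm with spot signal to noise ratio.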 The following applies: higher = more signal.
The test system of experiment [11] is PRMT1 (protein arginine N-methyltransferase 1). Nature of the experiment: small molecules binding arginine methyltransferase PRMT1 – biochemical, small-molecule microarray, 635 nm fluorescence, primary screen (AID 1088).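 Further: binding of Prmt1 protein to compounds spotted on small-molecule microarray slides.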 The note with it: higher = more signal.
The nature of experiment [12]: growth effects on S. cerevisiae YJM789 – YJM789 clinical isolate, OD600, 24 h, basal, primary screen (AID 1089).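 Further: growth of clinical yeast isolate S. cerevisiae YJM 789 seeded 1000 cells per well; test concentration not given here.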 The following applies: higher = more signal, called active from +8 up or from −8 down.
A short description of experiment [13]: S. pombe growth modifiers, basal conditions – strain 972, OD600, 24 h, no modulator, primary screen (AID 1090).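 Further: basal condition with compound alone and no growth modifier present; test concentration not given here.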 The note with it: S. pombe 972 growth, higher = more signal, called active from +8 up or from −8 down.
A short description of experiment [14]: budding yeast growth modifiers under rapamycin – strain BY4716, OD600, 96 h, primary screen (AID 1091). Further: test concentration not given here. The note with it: S. cerevisiae BY4716 + rapamycin, higher = more signal, called active from +8 up or from −8 down.
Experiment [15] has as its target Torsin-1A-interacting protein 2 (Homo sapiens) (UniProt Q8NFQ8). Nature of the experiment: small molecules binding lysate-expressed LULL1 – cell lysate, human LULL1 lysate, 635/667 nm fluorescence, primary screen (AID 1092).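 Further: probe is lysate of COS7 cells overexpressing human LULL1; score merges per-feature 667 nm fluorescence with signal-to-noise.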 The note with it: small-molecule microarray, hLULL1 lysate binding, 635 nm fluorescence; higher = more signal.
Experiment [16] can be described thus: optical density change of DRC41 E. coli – strain DRC41, OD650, 24 h, E. coli filamentation project, primary screen (AID 1093).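 Further: MC1000 strain lacking acrAB efflux and sulA so SOS filamentation is blocked; test concentration not given here.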 The following applies: E. coli DRC41 growth, higher = more signal, called active from +8 up or from −8 down.
The nature of experiment [17]: probe aLefty2 binding to arrayed compounds – biochemical, biotinylated probe, 635/667 nm fluorescence, primary screen (AID 1094).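 Further: score merges spot fluorescence near 667 nm with spot signal-to-noise ratio.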 The following applies: small-molecule microarray, higher = more signal.
Experiment [18] deals with Noggin (protein binding on small-molecule microarray). Nature of the experiment: small molecules binding Noggin protein – biochemical, 635/667 nm fluorescence, primary screen (AID 1095).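 Further: score merges 667 nm feature fluorescence with signal to noise over triplicate slides.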 The note with it: 635 nm fluorescence, higher = more signal.
Experiment [19] has as its target Neurogenic locus notch homolog protein 3 (Homo sapiens) (UniProt Q9UM47). Nature of the experiment: small molecules binding NOTCH3 protein – biochemical, 635/667 nm fluorescence, primary screen (AID 1096). The note with it: small-molecule microarray, 635 nm fluorescence, higher = more signal.
Experiment [20] can be described thus: probe aEGFR binding to arrayed compounds – biochemical, biotinylated probe, 635/667 nm fluorescence, primary screen (AID 1097).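 Further: probe is a biotinylated anti-EGFR antibody binding compounds printed on slides; score combines fluorescence near 667 nm and signal to noise of each spot.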 The following applies: small-molecule microarray, higher = more signal.

Pro-neuregulin-1, membrane-bound isoform (Homo sapiens), sequence (Q02297 whole entry, looked up, the tested form may be a part, canonical isoform): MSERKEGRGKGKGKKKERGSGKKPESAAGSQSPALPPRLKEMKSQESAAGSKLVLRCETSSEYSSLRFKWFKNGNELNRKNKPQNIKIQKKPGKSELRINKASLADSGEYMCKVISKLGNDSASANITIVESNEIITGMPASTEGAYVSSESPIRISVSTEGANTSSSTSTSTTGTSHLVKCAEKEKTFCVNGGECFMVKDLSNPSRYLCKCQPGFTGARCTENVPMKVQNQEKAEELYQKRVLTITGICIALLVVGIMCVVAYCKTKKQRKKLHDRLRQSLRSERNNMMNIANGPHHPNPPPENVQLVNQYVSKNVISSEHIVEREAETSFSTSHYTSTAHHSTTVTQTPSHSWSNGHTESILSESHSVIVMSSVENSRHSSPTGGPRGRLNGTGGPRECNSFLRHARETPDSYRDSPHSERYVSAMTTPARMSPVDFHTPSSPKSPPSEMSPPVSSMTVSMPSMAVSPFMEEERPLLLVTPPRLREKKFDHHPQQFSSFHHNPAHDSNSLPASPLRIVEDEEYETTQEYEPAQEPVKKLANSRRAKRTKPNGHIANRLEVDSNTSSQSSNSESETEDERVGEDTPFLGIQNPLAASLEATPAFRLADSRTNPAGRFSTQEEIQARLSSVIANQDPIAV
Neurogenic locus notch homolog protein 3 (Homo sapiens), sequence (Q9UM47 whole entry, looked up): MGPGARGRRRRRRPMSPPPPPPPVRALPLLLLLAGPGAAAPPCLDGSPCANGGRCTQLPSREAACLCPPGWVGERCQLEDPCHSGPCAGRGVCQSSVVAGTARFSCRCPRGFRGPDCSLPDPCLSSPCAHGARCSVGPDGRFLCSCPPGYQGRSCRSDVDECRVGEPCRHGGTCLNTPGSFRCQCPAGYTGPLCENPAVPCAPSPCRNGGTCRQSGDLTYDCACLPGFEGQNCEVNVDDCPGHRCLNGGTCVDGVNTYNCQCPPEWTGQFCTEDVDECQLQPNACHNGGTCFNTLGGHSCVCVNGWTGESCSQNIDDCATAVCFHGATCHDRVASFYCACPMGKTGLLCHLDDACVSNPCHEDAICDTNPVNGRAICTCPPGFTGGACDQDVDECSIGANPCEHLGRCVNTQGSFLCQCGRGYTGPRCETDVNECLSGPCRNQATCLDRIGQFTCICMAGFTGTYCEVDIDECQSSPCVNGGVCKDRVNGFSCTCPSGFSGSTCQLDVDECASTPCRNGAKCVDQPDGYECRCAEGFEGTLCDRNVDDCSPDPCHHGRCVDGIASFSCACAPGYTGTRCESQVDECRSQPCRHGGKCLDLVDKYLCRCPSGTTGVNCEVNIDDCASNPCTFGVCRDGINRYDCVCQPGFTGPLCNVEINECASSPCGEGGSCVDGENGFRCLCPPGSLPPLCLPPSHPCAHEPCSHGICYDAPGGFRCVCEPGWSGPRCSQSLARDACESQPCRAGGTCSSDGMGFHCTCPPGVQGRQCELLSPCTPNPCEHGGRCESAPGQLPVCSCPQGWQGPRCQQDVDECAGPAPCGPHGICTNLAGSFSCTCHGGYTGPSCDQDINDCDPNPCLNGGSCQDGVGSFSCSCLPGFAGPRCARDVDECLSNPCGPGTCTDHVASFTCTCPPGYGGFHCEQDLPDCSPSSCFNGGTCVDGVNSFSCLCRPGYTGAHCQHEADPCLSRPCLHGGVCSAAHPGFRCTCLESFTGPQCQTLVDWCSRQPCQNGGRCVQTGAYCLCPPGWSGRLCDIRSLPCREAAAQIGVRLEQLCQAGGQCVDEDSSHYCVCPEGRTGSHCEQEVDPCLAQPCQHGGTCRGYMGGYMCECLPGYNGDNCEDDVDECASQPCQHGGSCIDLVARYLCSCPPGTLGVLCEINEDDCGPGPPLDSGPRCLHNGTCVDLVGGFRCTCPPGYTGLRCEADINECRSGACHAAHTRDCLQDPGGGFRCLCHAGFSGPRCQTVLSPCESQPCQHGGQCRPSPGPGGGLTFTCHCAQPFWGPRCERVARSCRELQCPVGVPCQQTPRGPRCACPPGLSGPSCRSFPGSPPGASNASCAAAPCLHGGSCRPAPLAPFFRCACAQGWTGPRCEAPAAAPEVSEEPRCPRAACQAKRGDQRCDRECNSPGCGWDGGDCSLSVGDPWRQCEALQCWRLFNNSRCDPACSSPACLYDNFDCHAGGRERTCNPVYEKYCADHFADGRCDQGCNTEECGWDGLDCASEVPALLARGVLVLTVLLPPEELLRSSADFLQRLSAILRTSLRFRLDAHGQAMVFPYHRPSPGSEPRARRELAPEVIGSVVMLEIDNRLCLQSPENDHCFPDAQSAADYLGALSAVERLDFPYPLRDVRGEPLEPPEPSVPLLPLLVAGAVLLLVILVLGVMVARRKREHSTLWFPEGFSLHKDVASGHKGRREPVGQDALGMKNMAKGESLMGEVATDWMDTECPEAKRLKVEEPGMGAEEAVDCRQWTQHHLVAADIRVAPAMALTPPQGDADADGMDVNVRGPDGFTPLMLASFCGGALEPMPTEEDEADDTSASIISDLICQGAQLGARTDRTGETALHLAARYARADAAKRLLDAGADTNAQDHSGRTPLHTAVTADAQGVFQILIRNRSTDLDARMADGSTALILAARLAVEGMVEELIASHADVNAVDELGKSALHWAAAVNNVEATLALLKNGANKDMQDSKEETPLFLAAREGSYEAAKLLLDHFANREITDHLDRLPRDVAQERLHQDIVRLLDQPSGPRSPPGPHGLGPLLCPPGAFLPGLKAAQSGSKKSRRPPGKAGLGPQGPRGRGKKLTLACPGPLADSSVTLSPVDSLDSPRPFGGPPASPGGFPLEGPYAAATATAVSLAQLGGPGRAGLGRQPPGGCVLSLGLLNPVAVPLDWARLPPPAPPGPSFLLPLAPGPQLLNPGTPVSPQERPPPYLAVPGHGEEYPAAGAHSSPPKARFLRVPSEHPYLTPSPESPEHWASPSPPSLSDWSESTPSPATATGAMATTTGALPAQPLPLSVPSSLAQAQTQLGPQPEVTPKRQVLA
Torsin-1A-interacting protein 2 (Homo sapiens), sequence (Q8NFQ8 whole entry, looked up): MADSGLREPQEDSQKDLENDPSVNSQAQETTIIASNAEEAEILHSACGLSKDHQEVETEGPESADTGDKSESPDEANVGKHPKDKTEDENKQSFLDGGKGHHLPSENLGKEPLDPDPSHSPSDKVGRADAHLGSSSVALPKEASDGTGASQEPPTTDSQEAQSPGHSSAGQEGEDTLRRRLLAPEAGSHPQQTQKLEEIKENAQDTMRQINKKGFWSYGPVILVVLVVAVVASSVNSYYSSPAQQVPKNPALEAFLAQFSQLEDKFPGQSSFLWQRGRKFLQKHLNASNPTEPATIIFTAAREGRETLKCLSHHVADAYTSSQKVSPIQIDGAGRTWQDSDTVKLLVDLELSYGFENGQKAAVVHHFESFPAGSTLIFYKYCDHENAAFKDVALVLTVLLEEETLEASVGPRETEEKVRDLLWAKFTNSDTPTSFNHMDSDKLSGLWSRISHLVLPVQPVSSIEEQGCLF

On to `C=CCOC(=O)[C@H]1[C@@H]2C(=O)O[C@@H](c3ccccc3)[C@@H](c3ccccc3)N2[C@@H](c2ccc(OCCOC(=O)[C@H]3C[C@H]4C(=O)N[C@@H](CC(C)C)C(=O)N4[C@H]3c3ccc(O)cc3)cc2)[C@]12C(=O)Nc1ccccc12`, for which the composite z-score in experiment [1] was -0.109; in [2], 1.34; in experiment [3] it was -0.079; in experiment [4] it was 0.868; in experiment [5] it was 1.46; in [6], 1.45. In addition, the composite z-score was 1.43 in [7]; 0.174 in experiment [9]; 0.213 in [10]; 1.53 in experiment [11]; 2.42 in experiment [15]; -0.084 in [17]. In addition, the results for the composite z-score in [18], in experiment [19] and in [20] were 0.993, 1.08 and 0.11, respectively. Moreover, the z-score in experiment [8] is -0.0648 (inactive); in experiment [12], 2.24 (inactive); in experiment [13], 1.47 (inactive); in experiment [14] it was 3.92 (inactive); in experiment [16] it was 0.0375 (inactive).

On to `COC(=O)[C@@]1(Cc2ccc(F)cc2)[C@H]2c3cc(C(=O)N(C)C)n(CCc4ccc(O)c(O)c4)c3C[C@H]2CN1C(=O)c1ccccc1`, for which the composite z-score in experiment [1] was -0.0383; in [2], -0.134; in experiment [3], 0.187; in experiment [4], 0.876; in experiment [5], 1.68; in [6], 0.562. In addition, the composite z-score was 1 in [7]; 0.662 in [9]; -0.374 in experiment [10]; -0.0562 in experiment [11]; 2.56 in [15]; 0.534 in experiment [17]. Besides, the values for the composite z-score in experiment [18], in [19] and in experiment [20] were -0.601, 0.498 and 0.253, respectively. The z-score in experiment [8] was 0.115 (inactive); in [12], 0.278 (inactive); in experiment [13] it was 0.955 (inactive); in experiment [14], 0.987 (inactive); in experiment [16], -0.365 (inactive).

Turning to `COc1ccc(C(=O)Nc2ccc3c(c2)[C@@]2(O[C@H](CCO)[C@@H]([Si](C)(C)c4ccc(OC)cc4)[C@@H]2C)C(=O)N3Cc2ccccc2)cc1`, the composite z-score in experiment [1] was -0.122; in experiment [2] it was 0.143; in [3], -0.0333; in [4] it was -0.0652; in experiment [5] it was 0.562; in experiment [6], 0.929. Moreover, the composite z-score in experiment [7] is 1.07; in experiment [9], 0.154; in [10], 0.2; in [11] it was 1.28; in [15], 1.94; in experiment [17], -0.0124. Further, the composite z-score in experiment [18] was 1.32; in experiment [19], 0.742; in [20] it was -0.0828. For the same compound, the z-score in experiment [8] is -3.68 (inactive); in [12] it was -0.0565 (inactive); in [13] it was -4.96 (inactive); in experiment [14] it was 2.7 (inactive); in experiment [16] it was 0.629 (inactive).

Regarding `COCCCNC(=O)[C@@]1(Sc2ccc(C)cc2)CC(=O)N(Cc2ccccc2C(F)(F)F)[C@@H]1c1ccc(CO)cc1I`, the composite z-score in experiment [1] was 1.21; in experiment [2], -0.204; in [3], -0.132; in experiment [4], -2.12; in experiment [5], -1.8; in experiment [6] it was 1.17. Moreover, the composite z-score in experiment [7] is -0.823; in experiment [9], -0.228; in [10] it was -0.132; in experiment [11] it was 0.242; in experiment [15], 1.08; in [17] it was 0.0245. For the same compound, the composite z-score was -2.51 in experiment [18], -1.4 in experiment [19] and -0.203 in [20]. Also, the z-score in [8] was -0.903 (inactive); in [12] it was -0.394 (inactive); in [13], -1.05 (inactive); in experiment [14], 0.461 (inactive); in experiment [16], 0.217 (inactive).

In the case of `COC(=O)[C@@]1(Cc2ccc(F)cc2)[C@H]2c3cc(C(=O)N(C)C)n(C)c3C[C@H]2CN1C(=O)c1ccccc1`, the composite z-score in experiment [1] was -0.187; in [2], -0.609; in experiment [3] it was 0.0364; in experiment [4], 1.08; in experiment [5], 1.58; in experiment [6], 1.12. Besides, the composite z-score in experiment [7] was 1.16; in experiment [9] it was 0.229; in [10], 0.0677; in experiment [11], -0.97; in experiment [15] it was 2.54; in experiment [17], 0.519. Also, the composite z-score is -0.608 in experiment [18], 0.381 in experiment [19] and 0.383 in [20]. The z-score in experiment [8] was 0.736 (inactive); in [12] it was 0.0108 (inactive); in experiment [13] it was 0.476 (inactive); in experiment [14], 0.08 (inactive); in experiment [16], -0.339 (inactive).

The record behind these values is PubChem BioAssay.
